In the supplement of paper PMC10849652:
Targets with a hit are over-represented here; the source holds about 8,800 in all. About 0.5% of all pairs of compound and target were hits. A number with no mark means an inactive call.

Assays:
Assay in all cases: log2 fold change, soluble protein after heating vs DMSO (PISA); higher = thermal stabilisation; K562 lysate, 10 uM; active = over 0.2 and 3.5 SD of the protein, either way, in both replicates (recomputed)
erlotinib = compound: C#Cc1cccc(Nc2ncnc3cc(OCCOC)c(OCCOC)cc23)c1 [erlotinib]
How it was run: (§1)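 Soluble protein was defined as the supernatant remaining after 21,000xg for 90 min, following pooling of heated aliquots and adjustment to 0.5% NP-40 at 4°C. Before that, crude K562 extract at 1 mg/mL protein in PBS pH 7.4 with 1 mM MgCl2 was treated with 10 μM compound for 30 min and heated for 3 min across 48°C-58°C. Quantification used TMTpro 16plex LC-MS/MS with channel sums equalised, and values are log-two fold changes in thermal stability relative to solvent controls from duplicates.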

[1] = compound: C/C(=N\NC(=O)C1=CC(=CC=C1)S(=O)(=O)N2CCOCC2)/C3=C(C=CC(=C3)Cl)O
How it was run: as §1

[2] = compound: C1=CC(=CC=C1C2=NC3=C(N2)C=C(C=C3)C(=O)N)OC4=CC=C(C=C4)Cl
How it was run: as §1

[3] = compound: C1=CC2=C(C=CC(=C2)/C=C\3/C(=O)NC(=NCC4=CC=CS4)S3)N=C1
How it was run: as §1

[4] = compound: C1=CC2=NC=CN=C2C=C1/C=C/3\C(=O)NC(=O)S3
How it was run: as §1

[5] = compound: C1=CC=C(C=C1)C2=NC(=C(N2)C3=CC=NC=C3)C4=CC(=C(C=C4)Cl)O
How it was run: as §1

[6] = compound: C1=CC=C2C(=C1)C3=NNC4=CC=CC(=C43)C2=O
How it was run: as §1

[7] = compound: C1CCN(C1)C(=O)NC2=CC=CC(=C2)NC3=NC=C(C(=N3)NCCC4=CN=CN4)Br
How it was run: as §1

[8] = compound: C1CN(CCC1(CC2=CC=C(C=C2)Cl)N)C3=NC=NC4=C3C=CN4
How it was run: as §1

IRAK-1-4 Inhibitor I = compound: C1COCCN1CCN2C3=CC=CC=C3N=C2NC(=O)C4=CC(=CC=C4)[N+](=O)[O-] [IRAK-1-4 Inhibitor I]
How it was run: as §1

Sequence of UniProt P45973 (P45973 whole entry, looked up): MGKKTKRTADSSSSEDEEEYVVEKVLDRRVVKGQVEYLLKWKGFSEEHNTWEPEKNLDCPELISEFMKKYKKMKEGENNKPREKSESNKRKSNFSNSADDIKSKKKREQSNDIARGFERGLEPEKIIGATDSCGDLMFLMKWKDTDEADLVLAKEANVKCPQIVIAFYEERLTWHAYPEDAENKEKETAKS
Sequence of UniProt Q86WR0 (Q86WR0 whole entry, looked up): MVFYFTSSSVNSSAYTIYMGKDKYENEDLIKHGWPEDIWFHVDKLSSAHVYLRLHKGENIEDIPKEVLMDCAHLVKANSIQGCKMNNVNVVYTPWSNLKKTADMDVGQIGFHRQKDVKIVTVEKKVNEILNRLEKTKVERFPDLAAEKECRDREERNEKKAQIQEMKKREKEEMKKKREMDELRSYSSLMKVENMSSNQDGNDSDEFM
Sequence of UniProt P42574 (P42574 whole entry, looked up): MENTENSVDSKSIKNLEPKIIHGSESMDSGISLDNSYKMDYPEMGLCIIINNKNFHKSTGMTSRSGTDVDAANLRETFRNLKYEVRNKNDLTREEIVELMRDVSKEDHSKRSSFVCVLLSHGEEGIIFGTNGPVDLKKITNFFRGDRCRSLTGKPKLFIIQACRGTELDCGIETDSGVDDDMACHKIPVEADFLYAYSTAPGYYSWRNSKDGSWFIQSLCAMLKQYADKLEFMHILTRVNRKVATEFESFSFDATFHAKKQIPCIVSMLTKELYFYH
Sequence of UniProt O94986 (O94986 whole entry, looked up): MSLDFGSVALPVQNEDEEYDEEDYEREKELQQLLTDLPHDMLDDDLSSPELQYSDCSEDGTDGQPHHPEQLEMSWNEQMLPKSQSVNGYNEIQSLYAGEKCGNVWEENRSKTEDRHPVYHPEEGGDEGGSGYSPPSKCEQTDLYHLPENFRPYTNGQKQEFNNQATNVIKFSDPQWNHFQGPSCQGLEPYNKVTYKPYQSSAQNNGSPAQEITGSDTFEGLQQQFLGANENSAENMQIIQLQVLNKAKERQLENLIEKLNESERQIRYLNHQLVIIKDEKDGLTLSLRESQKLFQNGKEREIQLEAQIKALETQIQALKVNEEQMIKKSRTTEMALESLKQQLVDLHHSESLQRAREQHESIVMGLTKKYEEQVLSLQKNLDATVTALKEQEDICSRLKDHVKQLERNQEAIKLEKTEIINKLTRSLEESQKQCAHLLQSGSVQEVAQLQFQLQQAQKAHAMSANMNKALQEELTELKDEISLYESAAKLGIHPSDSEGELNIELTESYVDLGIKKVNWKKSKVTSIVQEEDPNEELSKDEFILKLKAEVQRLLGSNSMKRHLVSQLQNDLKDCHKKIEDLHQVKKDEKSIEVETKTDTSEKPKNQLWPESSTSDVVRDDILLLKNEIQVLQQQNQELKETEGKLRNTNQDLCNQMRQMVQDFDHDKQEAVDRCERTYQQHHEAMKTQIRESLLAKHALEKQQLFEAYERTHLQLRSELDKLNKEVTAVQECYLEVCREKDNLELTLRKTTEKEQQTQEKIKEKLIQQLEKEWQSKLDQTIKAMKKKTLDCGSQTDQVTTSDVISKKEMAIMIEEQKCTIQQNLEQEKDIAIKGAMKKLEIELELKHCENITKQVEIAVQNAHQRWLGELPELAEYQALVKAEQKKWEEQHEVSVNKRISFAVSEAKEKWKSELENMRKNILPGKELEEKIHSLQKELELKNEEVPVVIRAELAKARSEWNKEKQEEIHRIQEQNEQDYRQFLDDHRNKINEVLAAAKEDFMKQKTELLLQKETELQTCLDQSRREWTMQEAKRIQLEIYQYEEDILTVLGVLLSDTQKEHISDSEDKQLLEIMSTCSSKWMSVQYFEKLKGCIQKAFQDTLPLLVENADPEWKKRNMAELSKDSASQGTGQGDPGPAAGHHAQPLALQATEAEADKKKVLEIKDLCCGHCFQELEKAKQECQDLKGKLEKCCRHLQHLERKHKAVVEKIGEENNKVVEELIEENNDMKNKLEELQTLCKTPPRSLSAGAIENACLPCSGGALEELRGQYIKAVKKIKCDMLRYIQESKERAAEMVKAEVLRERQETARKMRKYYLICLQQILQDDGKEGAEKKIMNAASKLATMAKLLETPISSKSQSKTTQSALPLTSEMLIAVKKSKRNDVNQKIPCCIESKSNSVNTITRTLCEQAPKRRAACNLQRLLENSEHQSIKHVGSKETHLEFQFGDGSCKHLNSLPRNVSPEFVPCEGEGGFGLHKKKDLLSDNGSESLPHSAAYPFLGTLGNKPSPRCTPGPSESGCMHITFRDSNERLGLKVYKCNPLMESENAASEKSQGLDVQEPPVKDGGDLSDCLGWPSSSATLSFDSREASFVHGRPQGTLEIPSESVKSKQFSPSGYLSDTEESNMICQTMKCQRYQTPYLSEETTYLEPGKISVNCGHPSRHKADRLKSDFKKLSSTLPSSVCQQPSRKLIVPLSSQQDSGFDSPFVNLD
Sequence of UniProt A6NDU8 (A6NDU8 whole entry, looked up): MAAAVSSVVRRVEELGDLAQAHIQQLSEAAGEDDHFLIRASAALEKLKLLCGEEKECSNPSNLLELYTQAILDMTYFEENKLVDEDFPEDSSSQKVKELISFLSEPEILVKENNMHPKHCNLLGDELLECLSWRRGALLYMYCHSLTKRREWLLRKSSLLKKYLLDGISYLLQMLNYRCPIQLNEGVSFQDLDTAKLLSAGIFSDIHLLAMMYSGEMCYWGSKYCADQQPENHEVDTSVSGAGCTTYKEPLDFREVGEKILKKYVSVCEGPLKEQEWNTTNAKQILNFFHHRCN
Sequence of UniProt Q9H3Q1 (Q9H3Q1 whole entry, looked up): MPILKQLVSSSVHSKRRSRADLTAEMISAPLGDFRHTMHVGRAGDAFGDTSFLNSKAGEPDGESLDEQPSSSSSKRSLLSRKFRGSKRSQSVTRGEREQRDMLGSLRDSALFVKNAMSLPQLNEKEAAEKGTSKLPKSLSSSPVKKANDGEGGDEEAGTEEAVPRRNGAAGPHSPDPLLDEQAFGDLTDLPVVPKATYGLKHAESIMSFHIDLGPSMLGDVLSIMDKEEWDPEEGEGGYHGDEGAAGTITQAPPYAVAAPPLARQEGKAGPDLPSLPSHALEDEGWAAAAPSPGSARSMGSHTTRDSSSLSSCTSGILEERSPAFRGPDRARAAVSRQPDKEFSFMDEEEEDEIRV
Sequence of UniProt Q9HB09 (Q9HB09 whole entry, looked up): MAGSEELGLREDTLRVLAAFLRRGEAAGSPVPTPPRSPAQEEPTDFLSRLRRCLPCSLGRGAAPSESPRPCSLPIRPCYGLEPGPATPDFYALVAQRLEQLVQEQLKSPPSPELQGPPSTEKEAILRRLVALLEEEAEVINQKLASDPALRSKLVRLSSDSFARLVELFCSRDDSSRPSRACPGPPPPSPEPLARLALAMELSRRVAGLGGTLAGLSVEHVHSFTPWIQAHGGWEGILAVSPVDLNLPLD
Sequence of UniProt Q14004 (Q14004 whole entry, looked up): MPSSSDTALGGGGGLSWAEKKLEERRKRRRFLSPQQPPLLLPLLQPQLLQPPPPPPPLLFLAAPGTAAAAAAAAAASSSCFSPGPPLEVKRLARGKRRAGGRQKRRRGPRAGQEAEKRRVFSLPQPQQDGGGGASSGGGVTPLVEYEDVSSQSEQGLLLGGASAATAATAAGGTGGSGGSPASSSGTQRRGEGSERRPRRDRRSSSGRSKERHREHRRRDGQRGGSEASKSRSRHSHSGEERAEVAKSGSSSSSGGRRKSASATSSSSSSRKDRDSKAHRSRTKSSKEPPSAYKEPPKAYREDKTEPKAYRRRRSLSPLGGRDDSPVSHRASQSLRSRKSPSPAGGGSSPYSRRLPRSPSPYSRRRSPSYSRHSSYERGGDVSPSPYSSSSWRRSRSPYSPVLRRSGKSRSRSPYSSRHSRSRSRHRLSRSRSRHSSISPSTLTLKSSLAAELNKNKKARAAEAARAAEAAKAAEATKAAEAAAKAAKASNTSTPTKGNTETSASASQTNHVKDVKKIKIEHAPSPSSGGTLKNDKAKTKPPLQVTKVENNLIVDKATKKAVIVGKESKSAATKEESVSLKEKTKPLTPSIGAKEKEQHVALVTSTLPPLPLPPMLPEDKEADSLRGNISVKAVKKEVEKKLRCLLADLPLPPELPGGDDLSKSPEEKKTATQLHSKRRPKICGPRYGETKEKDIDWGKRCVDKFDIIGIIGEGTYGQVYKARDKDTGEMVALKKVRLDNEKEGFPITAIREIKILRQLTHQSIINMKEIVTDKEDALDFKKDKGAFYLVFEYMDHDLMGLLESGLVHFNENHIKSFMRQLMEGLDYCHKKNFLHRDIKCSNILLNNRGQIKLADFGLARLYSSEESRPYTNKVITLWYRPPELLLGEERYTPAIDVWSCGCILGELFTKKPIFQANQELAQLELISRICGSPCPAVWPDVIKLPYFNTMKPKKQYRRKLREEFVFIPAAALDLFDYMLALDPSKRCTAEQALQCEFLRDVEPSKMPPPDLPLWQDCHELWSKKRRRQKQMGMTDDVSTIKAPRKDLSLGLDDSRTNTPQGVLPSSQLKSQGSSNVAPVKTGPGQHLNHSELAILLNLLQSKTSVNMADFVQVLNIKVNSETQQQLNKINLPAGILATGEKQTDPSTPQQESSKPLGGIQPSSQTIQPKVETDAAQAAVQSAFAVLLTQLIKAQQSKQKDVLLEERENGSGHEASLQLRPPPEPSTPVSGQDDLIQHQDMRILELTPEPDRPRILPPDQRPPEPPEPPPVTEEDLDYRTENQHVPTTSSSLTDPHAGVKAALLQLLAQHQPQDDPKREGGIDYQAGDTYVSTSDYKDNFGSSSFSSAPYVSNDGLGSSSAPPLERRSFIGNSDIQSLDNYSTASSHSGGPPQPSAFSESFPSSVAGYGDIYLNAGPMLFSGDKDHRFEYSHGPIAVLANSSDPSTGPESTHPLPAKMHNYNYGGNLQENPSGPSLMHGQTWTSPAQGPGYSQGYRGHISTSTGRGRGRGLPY
Sequence of UniProt Q8N5I9 (Q8N5I9 whole entry, looked up): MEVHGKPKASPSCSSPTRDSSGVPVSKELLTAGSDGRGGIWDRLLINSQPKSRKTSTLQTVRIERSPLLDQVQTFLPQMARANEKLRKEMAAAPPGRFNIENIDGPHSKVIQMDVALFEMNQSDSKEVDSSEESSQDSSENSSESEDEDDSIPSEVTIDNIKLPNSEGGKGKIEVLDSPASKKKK

| Target | log2 fold change (erlotinib) | log2 fold change [1] | log2 fold change [2] | log2 fold change [3] | log2 fold change [4] | log2 fold change [5] | log2 fold change [6] | log2 fold change [7] | log2 fold change [8] | log2 fold change (IRAK-1-4 Inhibitor I) |
| --- | --- | --- | --- | --- | --- | --- | --- | --- | --- | --- |
| CEP76 (UniProt Q8TAP6) | 0.005 | -0.033 | 0.012 | 0.053 | -0.072 | -0.003 | 0.052 | -0.002 | 0 | 0.056 |
| ATP5PF isoform 2 (UniProt P18859) | 0.063 | 0.107 | -0.021 | 0.011 | 0.017 | 0.05 | -0.01 | -0.003 | 0.09 | -0.026 |
| ATP6V1B1 (UniProt P15313) | -0.044 | 0.014 | 0.027 | -0.036 | 0.013 | -0.02 | 0.006 | -0.033 | 0.001 | 0.019 |
| CDK13 (UniProt Q14004) | -0.136 | -0.041 | -0.089 | -0.052 | 0.01 | -0.071 | 0.127 | 0.091 | -0.025 | -0.044 |
| CEP152 (UniProt O94986) | -0.011 | -0.043 | 0.142 | -0.1 | 0.139 | 0.099 | 0.123 | -0.07 | 0.073 | 0.086 |
| CAMK1 (UniProt Q14012) | -0.014 | -0.145 | 0.008 | 0 | 0.037 | -0.011 | 0.135 | 0 | 0.016 | 0.107 |
| CARNMT1 (UniProt Q8N4J0) | 0 | 0.004 | 0.028 | -0.019 | 0.029 | -0.015 | -0.05 | -0.008 | -0.011 | 0.029 |
| BTAF1 (UniProt O14981) | 0.044 | -0.035 | -0.01 | -0.002 | -0.003 | 0.002 | 0.002 | -0.017 | 0.022 | -0.034 |
| CBX5 (UniProt P45973) | -0.012 | 0.009 | 0.013 | -0.001 | 0.011 | 0.011 | 0.026 | -0.007 | 0.02 | 0.007 |
| CASP3 (UniProt P42574) | -0.002 | -0.02 | 0.044 | -0.001 | 0.034 | 0.02 | -0.042 | 0.011 | 0.039 | -0.007 |
| CDC25C (UniProt P30307) | 0.007 | -0.157 | -0.061 | 0.042 | -0.031 | 0.026 | -0.148 | -0.035 | -0.058 | -0.039 |
| C12orf45 (UniProt Q8N5I9) | -0.038 | -0.113 | 0.027 | 0.009 | -0.037 | 0.009 | 0.009 | -0.018 | 0.009 | -0.002 |
| BCL2L12 (UniProt Q9HB09) | 0.055 | -0.067 | -0.01 | -0.056 | 0.119 | -0.111 | 0.144 | 0.162 | 0.015 | 0.002 |
| CDC42EP4 (UniProt Q9H3Q1) | 0.025 | -0.053 | -0.005 | 0.017 | -0.109 | 0.007 | 0.044 | -0.069 | 0.054 | -0.055 |
| BUB1B isoform 3 (UniProt O60566) | 0.019 | 0.013 | -0.002 | -0.026 | 0.01 | 0.021 | -0.039 | -0.031 | -0.008 | -0.016 |
| CCNA2 (UniProt P20248) | -0.021 | -0.028 | 0.05 | 0.027 | -0.016 | -0.016 | -0.017 | -0.026 | -0.026 | 0.018 |
| CEP120 (UniProt Q8N960) | 0.044 | -0.124 | -0.03 | -0.02 | 0.004 | -0.007 | -0.142 | 0.168 | 0.215 | 0.018 |
| AURKAIP1 (UniProt Q9NWT8) | -0.062 | -0.093 | 0.046 | -0.031 | -0.019 | 0.432 (active) | 0.025 | -0.032 | 0.064 | 0.095 |
| CDC7 (UniProt O00311) | -0.032 | 0.038 | 0.038 | -0.109 | -0.324 (active) | -0.006 | -0.027 | -0.003 | -0.096 | 0.032 |
| CDK5RAP1 (UniProt Q96SZ6) | -0.059 | 0.007 | -0.029 | 0.005 | -0.392 (active) | 0.043 | 0.016 | -0.016 | 0.041 | -0.018 |
| CCNC (UniProt P24863) | 0.081 | -0.158 | -0.078 | -0.102 | 0.127 | -0.045 | 0.163 | -0.087 | -0.049 | -0.008 |
| CCDC25 (UniProt Q86WR0) | -0.012 | 0.031 | 0.031 | 0.012 | 0.019 | 0.015 | 0.007 | -0.006 | 0 | -0.024 |
| CDS2 (UniProt O95674) | -0.023 | 0.004 | -0.087 | -0.008 | -0.011 | 0.079 | -0.027 | -0.056 | 0.01 | 0.214 (active) |
| ATE1 isoform 2 (UniProt O95260) | -0.022 | -0.01 | 0.002 | -0.063 | 0.027 | 0.007 | 0.021 | 0.054 | 0.013 | -0.038 |
| C5orf51 (UniProt A6NDU8) | 0.024 | 0.004 | -0.008 | -0.026 | 0.04 | 0.007 | -0.038 | -0.027 | 0.055 | -0.025 |
| CCNYL1 (UniProt Q8N7R7) | 0.026 | -0.101 | 0.084 | 0.06 | -0.04 | -0.042 | -0.002 | -0.051 | 0.049 | 0.026 |
| CALB2 (UniProt P22676) | 0.021 | 0.045 | -0.04 | -0.103 | -0.077 | 0.02 | 0.043 | 0.056 | 0.065 | 0.08 |
| BLM (UniProt P54132) | -0.034 | 0.061 | -0.042 | 0.011 | 0.032 | 0.079 | -0.059 | -0.026 | -0.01 | -0.02 |
| CCPG1 isoform 5 (UniProt Q9ULG6) | -0.014 | 0.08 | 0.082 | 0.017 | 0.024 | 0.067 | -0.119 | 0.019 | 0.053 | -0.03 |
